Assay results taken from PubChem BioAssay (EPA / NIEHS).
Activity calls are given as the source filed them. How the source made its calls: active means hit-call score of the fitted dose curve at least 0.9, where 1 is the maximum; inactive means score below 0.9.

Columns and labels:
[1] = target: Bile acid receptor (Homo sapiens) (UniProt Q96RI1); assay: ATG_IR1_CIS: Attagene CIS-FACTORIAL HepG2 Assay for human Nuclear Receptor Subfamily 1 Group H Member 4 (NR1H4), IR1 submotif (AID 2282946); conditions: IR1 reporter transcription, actives raise or lower the signal
Chain of Bile acid receptor (Homo sapiens) (Q96RI1 whole entry, looked up): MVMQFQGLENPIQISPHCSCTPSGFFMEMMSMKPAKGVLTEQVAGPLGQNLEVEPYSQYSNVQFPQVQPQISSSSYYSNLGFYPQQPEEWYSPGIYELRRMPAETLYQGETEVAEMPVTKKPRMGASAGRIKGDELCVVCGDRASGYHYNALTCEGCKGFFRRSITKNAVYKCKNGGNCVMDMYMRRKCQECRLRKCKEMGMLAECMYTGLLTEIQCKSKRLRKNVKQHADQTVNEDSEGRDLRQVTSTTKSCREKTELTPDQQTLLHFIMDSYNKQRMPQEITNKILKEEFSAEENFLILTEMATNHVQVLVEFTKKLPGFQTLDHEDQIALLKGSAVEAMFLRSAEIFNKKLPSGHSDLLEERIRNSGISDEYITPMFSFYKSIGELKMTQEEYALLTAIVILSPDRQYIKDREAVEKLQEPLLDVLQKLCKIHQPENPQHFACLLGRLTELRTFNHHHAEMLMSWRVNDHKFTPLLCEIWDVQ
In short: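 HepG2 cells transiently transfected with multiplexed cis-element reporter units read endogenous transcription factor activity. After 24 h compound exposure, reporter mRNA was quantified by RT-PCR, fluorescent labelling, HpaI digestion and capillary electrophoresis; bidirectional fitting versus DMSO baseline.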

[2] = ATG_GRE_CIS: Attagene CIS-FACTORIAL HepG2 Assay for human Glucocorticoid Response Elements (GRE) (AID 2282947); conditions: HepG2 GRE cis-reporter, Attagene multiplex mRNA; actives raise or lower the signal
In short: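 Multiplexed cis-reporter mRNA induction, HepG2, 24 h post-dose. RT-PCR, FAM-labelled, HpaI-digested amplicons by CE. Bidirectional fit vs DMSO.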

[3] = ATG_ISRE_CIS: Attagene CIS-FACTORIAL HepG2 Assay for human Interferon Regulatory Factor 1 (IRF1) binding to an Interferon-Stimulated Response Element (ISRE) (AID 2282948); conditions: HepG2 ISRE cis-reporter (Attagene), mRNA transcription readout; actives raise or lower the signal
In short: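 Uses HepG2 liver cells transfected with cis-regulated reporters and measures mRNA 24 h post-dosing through RT-PCR, primer-extension labelling and capillary electrophoresis, with DMSO as negative control.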

[4] = ATG_M_32_CIS: Attagene CIS-FACTORIAL HepG2 Assay for M32 Transcription Factor (Internal Marker) (AID 2282949); conditions: HepG2 Attagene cis-factorial M32 reporter, mRNA; actives raise or lower the signal;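 further: background control marker of the multiplexed CIS panel rather than a real target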
In short: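 Transient MRTU transfection of HepG2; 24 h compound treatment; TriZol RNA, oligo(dT) RT, reporter PCR, 6-FAM primer extension, HpaI cut, CE. Gain/loss of signal vs DMSO.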

[5] = ATG_M_06_CIS: Attagene CIS-FACTORIAL HepG2 Assay for M06 Transcription Factor (Internal Marker) (AID 2282950); conditions: HepG2 Attagene CIS-FACTORIAL M06 internal marker reporter; actives raise or lower the signal
In short: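 Terse: HepG2, transient MRTU transfection (FuGene 6), 24 h dosing; total RNA, oligo(dT) RT, PCR, FAM label, HpaI cut, capillary electrophoresis; bidirectional fit vs DMSO baseline; background-control endpoint.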

[6] = target: Hypoxia-inducible factor 1-alpha (Homo sapiens) (UniProt Q16665); assay: ATG_HIF1a_CIS: Attagene CIS-FACTORIAL HepG2 Assay for human Hypoxia Inducible Factor 1 (HIF1A) (AID 2282951); conditions: HepG2 Attagene cis-factorial HIF1a reporter transcription; actives raise or lower the signal
Chain of Hypoxia-inducible factor 1-alpha (Homo sapiens) (Q16665 whole entry, looked up): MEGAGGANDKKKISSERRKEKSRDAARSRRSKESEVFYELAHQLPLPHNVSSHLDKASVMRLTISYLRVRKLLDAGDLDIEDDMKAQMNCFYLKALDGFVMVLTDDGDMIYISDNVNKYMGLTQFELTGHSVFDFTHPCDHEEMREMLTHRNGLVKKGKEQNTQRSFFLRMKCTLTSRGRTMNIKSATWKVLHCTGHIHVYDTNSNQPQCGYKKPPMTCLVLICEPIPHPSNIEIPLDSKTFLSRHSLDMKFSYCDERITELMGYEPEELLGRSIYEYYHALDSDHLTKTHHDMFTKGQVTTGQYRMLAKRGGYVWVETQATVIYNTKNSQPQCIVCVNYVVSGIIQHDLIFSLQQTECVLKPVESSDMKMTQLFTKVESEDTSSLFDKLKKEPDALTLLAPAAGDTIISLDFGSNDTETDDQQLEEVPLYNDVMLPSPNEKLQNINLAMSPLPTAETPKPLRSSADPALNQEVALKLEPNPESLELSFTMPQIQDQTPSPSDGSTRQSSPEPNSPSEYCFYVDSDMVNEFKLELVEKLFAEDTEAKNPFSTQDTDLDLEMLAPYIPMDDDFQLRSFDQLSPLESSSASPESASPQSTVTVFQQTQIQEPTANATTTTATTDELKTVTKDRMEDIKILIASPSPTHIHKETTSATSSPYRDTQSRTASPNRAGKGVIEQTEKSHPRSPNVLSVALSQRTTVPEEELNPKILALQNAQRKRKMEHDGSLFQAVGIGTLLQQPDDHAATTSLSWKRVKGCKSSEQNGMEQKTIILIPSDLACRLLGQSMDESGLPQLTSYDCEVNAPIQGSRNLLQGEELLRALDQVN
In short: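 Dosed 24 h, transfected HepG2 cells yielded total RNA whose reporter transcripts were RT-PCR-amplified and sized by capillary electrophoresis using fluorescent labelling; DMSO defined baseline, with gain and loss of signal both fitted.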

[7] = target: Hepatocyte nuclear factor 6 (Homo sapiens) (UniProt Q9UBC0); assay: ATG_HNF6_CIS: Attagene CIS-FACTORIAL HepG2 Assay for human Hepatocyte Nuclear Factor 6 (HNF6) (AID 2282952); conditions: HepG2 Attagene cis-factorial HNF6 reporter transcription; actives raise or lower the signal
Chain of Hepatocyte nuclear factor 6 (Homo sapiens) (Q9UBC0 whole entry, looked up, the tested form may be a part): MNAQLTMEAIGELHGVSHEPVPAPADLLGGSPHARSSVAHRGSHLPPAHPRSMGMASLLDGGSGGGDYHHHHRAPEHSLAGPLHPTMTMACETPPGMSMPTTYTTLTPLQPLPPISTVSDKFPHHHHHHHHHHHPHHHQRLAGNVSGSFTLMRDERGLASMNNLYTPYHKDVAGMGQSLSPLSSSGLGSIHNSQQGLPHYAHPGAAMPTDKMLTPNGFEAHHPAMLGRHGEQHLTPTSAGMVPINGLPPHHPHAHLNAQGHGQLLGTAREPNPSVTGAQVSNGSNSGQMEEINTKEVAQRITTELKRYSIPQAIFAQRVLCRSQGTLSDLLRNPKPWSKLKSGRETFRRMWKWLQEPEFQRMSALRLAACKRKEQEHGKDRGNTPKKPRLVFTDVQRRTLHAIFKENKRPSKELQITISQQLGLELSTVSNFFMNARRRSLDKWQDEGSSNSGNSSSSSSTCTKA
In short: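 Twenty-four-hour chemical treatment of reporter-transfected HepG2 cells precedes RNA isolation, DNase-treated reverse transcription and PCR of reporter sequences. Labelled fragments are sized by capillary electrophoresis and fitted bidirectionally versus DMSO.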

[8] = target: Heat shock factor protein 1 (Homo sapiens) (UniProt Q00613); assay: ATG_HSE_CIS: Attagene CIS-FACTORIAL HepG2 Assay for human Heat Shock Transcription Factor 1 (HSE) (AID 2282953); conditions: HepG2 HSE cis-reporter, Attagene RNA transcription; actives raise or lower the signal
Chain of Heat shock factor protein 1 (Homo sapiens) (Q00613 whole entry, looked up, the tested form may be a part): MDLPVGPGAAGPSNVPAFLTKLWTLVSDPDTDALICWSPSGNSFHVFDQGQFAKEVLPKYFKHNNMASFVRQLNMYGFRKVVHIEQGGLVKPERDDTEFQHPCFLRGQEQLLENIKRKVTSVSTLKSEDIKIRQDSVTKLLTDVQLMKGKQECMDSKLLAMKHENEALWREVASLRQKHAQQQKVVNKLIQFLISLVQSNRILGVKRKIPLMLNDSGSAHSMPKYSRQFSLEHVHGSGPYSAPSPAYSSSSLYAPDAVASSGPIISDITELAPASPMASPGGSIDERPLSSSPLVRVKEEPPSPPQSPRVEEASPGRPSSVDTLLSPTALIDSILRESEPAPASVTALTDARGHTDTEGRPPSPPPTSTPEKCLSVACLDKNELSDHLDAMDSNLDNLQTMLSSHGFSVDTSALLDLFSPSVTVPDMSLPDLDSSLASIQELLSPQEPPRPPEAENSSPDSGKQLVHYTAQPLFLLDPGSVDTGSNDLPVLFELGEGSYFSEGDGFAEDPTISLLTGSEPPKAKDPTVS
In short: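 Read-out: fluorescence of reporter-specific RT-PCR fragments separated by capillary electrophoresis. HepG2 carrying transfected cis-element reporter units; 24 h dosing; activity fitted in both directions relative to DMSO baseline.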

[9] = ATG_MRE_CIS: Attagene CIS-FACTORIAL HepG2 Assay for human Metal Responsive Element (MRE) (AID 2282954); conditions: HepG2 MRE cis-reporter transcription, Attagene multiplex; actives raise or lower the signal
In short: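 Multiplexed cis-reporter assay in human HepG2 liver cells, 24 h incubation with test chemical. Reporter transcripts measured by RT-PCR and capillary electrophoresis; values from bidirectional curve fitting versus DMSO.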

[10] = target: Paired box protein Pax-6 (Homo sapiens) (UniProt P26367); assay: ATG_Pax6_CIS: Attagene CIS-FACTORIAL HepG2 Assay for human Paired Box 6 (PAX6) (AID 2282956); conditions: HepG2 CIS-FACTORIAL PAX6 reporter transcription, RNA readout; actives raise or lower the signal
Chain of Paired box protein Pax-6 (Homo sapiens) (P26367 whole entry, looked up): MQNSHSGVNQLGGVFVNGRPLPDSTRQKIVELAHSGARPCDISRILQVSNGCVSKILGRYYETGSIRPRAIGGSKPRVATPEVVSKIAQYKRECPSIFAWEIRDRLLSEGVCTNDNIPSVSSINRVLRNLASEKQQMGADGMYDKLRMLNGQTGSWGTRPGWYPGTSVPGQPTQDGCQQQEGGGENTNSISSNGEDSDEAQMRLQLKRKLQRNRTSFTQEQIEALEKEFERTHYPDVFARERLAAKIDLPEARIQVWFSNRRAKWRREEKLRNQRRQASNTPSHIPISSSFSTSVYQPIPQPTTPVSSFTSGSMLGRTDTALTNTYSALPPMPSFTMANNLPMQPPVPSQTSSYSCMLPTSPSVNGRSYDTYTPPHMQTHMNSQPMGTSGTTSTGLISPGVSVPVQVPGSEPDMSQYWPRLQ
In short: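 DMSO-referenced bidirectional fits of reporter mRNA fluorescence; HepG2 with transient cis-promoter MRTUs, 24 h post-dose, RT-PCR plus capillary electrophoresis detection.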

[11] = ATG_PPRE_CIS: Attagene CIS-FACTORIAL HepG2 Assay for human Peroxisome Proliferator-activated Response Element (PPRE) (AID 2282958); conditions: HepG2 PPRE cis-element reporter, Attagene transcription factor profiling; actives raise or lower the signal
In short: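 Measured endpoint: PPRE-controlled reporter mRNA, detected by RT-PCR and capillary electrophoresis fluorescence, from transiently transfected HepG2 cells 24 h after dosing. Curves fitted in both directions using DMSO baseline.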

[12] = ATG_RORE_CIS: Attagene CIS-FACTORIAL HepG2 Assay for human RAR-related Orphan Receptor Element (RORE) (AID 2282959); conditions: HepG2 Attagene cis-factorial RORE reporter, mRNA; actives raise or lower the signal
In short: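 Transiently transfected HepG2 reporter cells were treated 24 h. Reporter transcripts were detected by RT-PCR and capillary electrophoresis, with bidirectional fitting against DMSO.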

[13] = ATG_Sox_CIS: Attagene CIS-FACTORIAL HepG2 Assay for human SRY-box transcription factor (SOX) (AID 2282960); conditions: HepG2 Attagene cis-factorial SOX reporter, mRNA; actives raise or lower the signal
In short: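 Gain- or loss-of-signal endpoint, fitted bidirectionally with DMSO as negative control. Based on reporter mRNA from transfected HepG2 cells harvested 24 h post-treatment and quantified via RT-PCR and capillary electrophoresis.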

[14] = target: Transcription factor Sp1 (Homo sapiens) (UniProt P08047); assay: ATG_Sp1_CIS: Attagene CIS-FACTORIAL HepG2 Assay for human Specificity Protein 1 (Sp1) (AID 2282961); conditions: HepG2 Sp1 cis-reporter transcription, actives raise or lower the signal
Chain of Transcription factor Sp1 (Homo sapiens) (P08047 whole entry, looked up, the tested form may be a part): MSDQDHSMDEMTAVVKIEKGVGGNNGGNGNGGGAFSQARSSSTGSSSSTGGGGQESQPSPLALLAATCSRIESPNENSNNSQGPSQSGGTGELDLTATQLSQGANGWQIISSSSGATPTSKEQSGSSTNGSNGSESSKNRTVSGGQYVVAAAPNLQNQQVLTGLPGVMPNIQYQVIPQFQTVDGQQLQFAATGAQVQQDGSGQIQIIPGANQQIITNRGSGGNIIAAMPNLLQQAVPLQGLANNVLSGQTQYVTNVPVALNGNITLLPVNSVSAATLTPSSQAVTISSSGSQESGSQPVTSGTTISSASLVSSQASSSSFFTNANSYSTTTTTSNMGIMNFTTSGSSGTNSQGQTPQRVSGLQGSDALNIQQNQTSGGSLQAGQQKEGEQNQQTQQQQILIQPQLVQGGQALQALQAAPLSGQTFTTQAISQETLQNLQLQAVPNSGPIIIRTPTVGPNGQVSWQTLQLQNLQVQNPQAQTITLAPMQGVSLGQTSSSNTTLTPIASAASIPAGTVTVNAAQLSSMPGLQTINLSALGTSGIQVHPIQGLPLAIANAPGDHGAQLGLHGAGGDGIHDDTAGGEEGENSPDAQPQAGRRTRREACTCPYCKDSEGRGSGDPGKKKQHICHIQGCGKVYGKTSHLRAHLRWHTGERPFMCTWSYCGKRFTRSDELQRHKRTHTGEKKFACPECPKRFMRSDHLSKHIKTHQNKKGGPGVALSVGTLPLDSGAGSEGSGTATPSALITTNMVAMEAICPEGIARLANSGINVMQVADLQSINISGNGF
In short: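 Endpoint reflects endogenous Sp1 transcriptional activity, not an exogenous fusion protein: HepG2 cells with transfected cis-regulated reporters, 24 h dosing, RT-PCR/capillary electrophoresis mRNA read-out, DMSO-normalised bidirectional fit.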

[15] = ATG_SREBP_CIS: Attagene CIS-FACTORIAL HepG2 Assay for human Sterol Regulatory Element Binding (SREBP) (AID 2282962); conditions: HepG2 Attagene cis-factorial SREBP reporter, mRNA; actives raise or lower the signal
In short: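 In this cis-format assay, HepG2 liver cells express reporters controlled by promoter elements responsive to native transcription factors. Exposure lasts 24 h; reporter mRNA fluorescence from capillary electrophoresis gives the signal, fitted bidirectionally against DMSO.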

[16] = target: Signal transducer and activator of transcription 3 (Homo sapiens) (UniProt P40763); assay: ATG_STAT3_CIS: Attagene CIS-FACTORIAL HepG2 Assay for human Signal Transducer and Activator of Transcription 3 (STAT3) (AID 2282963); conditions: HepG2, Attagene cis-factorial STAT3 reporter transcription; actives raise or lower the signal
Chain of Signal transducer and activator of transcription 3 (Homo sapiens) (P40763 whole entry, looked up): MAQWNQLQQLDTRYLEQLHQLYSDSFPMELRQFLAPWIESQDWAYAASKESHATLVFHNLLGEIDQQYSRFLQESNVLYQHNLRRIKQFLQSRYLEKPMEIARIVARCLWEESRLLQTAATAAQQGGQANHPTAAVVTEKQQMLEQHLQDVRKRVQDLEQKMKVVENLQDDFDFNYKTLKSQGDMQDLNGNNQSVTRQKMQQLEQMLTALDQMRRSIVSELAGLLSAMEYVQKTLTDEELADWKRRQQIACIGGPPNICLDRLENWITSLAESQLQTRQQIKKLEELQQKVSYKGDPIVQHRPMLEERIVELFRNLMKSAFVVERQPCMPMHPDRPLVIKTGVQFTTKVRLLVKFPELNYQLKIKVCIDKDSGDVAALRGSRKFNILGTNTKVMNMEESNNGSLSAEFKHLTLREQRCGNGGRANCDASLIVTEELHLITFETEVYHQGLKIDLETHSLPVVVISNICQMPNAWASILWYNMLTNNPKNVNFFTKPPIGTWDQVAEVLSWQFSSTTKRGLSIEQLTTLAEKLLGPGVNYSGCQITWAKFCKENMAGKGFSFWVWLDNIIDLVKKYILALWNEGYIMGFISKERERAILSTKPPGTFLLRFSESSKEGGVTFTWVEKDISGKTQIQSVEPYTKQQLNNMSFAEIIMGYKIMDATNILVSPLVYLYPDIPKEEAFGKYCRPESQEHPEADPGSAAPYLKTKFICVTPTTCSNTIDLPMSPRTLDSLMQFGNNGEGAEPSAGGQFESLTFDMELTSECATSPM
In short: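 Cis-factorial format: endogenous transcription factors in HepG2 drive transfected reporter units. After 24 h treatment, reporter RNA was reverse-transcribed, amplified, FAM-labelled and HpaI-digested before CE analysis; activity scored in both directions against DMSO.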

[17] = ATG_TA_CIS: Attagene CIS-FACTORIAL HepG2 Assay for human TA Basal Promoter (AID 2282964); conditions: HepG2 Attagene CIS-factorial TA basal promoter reporter; actives raise or lower the signal
In short: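 Transfected HepG2, 24 h compound exposure; RNA → RT-PCR → FAM primer extension → HpaI cut → CE fluorescence. Gain/loss-of-signal fitted against DMSO negative control. Background-control readout.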

[18] = ATG_TCF_b_cat_CIS: Attagene CIS-FACTORIAL HepG2 Assay for human T-Cell-Factor with beta-catenin (TCF/b-cat) (AID 2282965); conditions: HepG2 TCF/beta-catenin cis-reporter transcription, actives raise or lower the signal
In short: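 Measured: reporter mRNA in HepG2 transiently transfected with cis-promoter reporter units, 24 h after chemical addition. Fitting was bidirectional, DMSO as negative control.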

[19] = ATG_PBREM_CIS: Attagene CIS-FACTORIAL HepG2 Assay for human Phenobarbital-responsive Enhancer Module (PBREM) (AID 2282955); conditions: HepG2 PBREM cis-reporter, Attagene multiplexed transcription; actives raise or lower the signal
In short: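 Transfected liver-derived HepG2 cells exposed 24 h; PBREM reporter transcript quantified via RT-PCR and capillary electrophoresis, with activity in either direction referenced to DMSO.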

[20] = ATG_PXRE_CIS: Attagene CIS-FACTORIAL HepG2 Assay for human Pregnane X Receptor Element (PXRE) (AID 2282957); conditions: HepG2 Attagene CIS-FACTORIAL PXRE reporter, mRNA; actives raise or lower the signal
In short: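 Bidirectional activity, baselined to DMSO, derived from reporter mRNA fluorescence (RT-PCR plus capillary electrophoresis) in HepG2 cells bearing cis-promoter reporter units, 24 h exposure.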

Measured: AC50

COS(=O)(=O)c1ccc(C)cc1
inactive: [1] | [2] | [3] | [4] | [5] | [6] | [7] | [8] | [9] | [10] | [11] | [12] | [13] | [14] | [15] | [16] | [17] | [18]

Cn1sc(Cl)cc1=O
inactive: [1] | [2] | [3] | [4] | [5] | [6] | [7] | [8] | [9] | [19] | [10] | [20] | [12] | [13] | [14] | [15] | [16] | [17]
active: [11] 100 µM

O=C(c1ccccc1)C(Cl)Cl
active: [1] 5.81 µM | [3] 14.9 µM | [9] 26.7 µM | [10] 26.8 µM | [13] 25.7 µM | [14] 25.2 µM | [15] 26.4 µM | [18] 25 µM
inactive: [2] | [4] | [5] | [6] | [7] | [8] | [20] | [11] | [12] | [16] | [17]

CC(C)C1CCC(Cc2ccc(Cl)cc2)C1(O)Cn1cncn1 (stereo not given)
inactive: [1] | [2] | [3] | [4] | [5] | [6] | [7] | [8] | [19] | [10] | [12] | [13] | [14] | [15] | [16] | [17]
active: [9] 11 µM | [20] 1.04 µM

Fc1ccc(C2(Cn3cncn3)OC2c2ccccc2Cl)cc1 (stereo not given)
active: [20] 3.04 µM | [15] 27.3 µM
inactive: [1] | [2] | [3] | [4] | [5] | [6] | [7] | [8] | [9] | [19] | [10] | [12] | [13] | [14] | [16] | [17]

ClC1=C(Cl)[C@]2(Cl)[C@@H]3[C@@H](Cl)[C@@H](Cl)C[C@@H]3[C@@]1(Cl)C2(Cl)Cl
inactive: [1] | [2] | [3] | [4] | [5] | [6] | [7] | [8] | [9] | [19] | [10] | [20] | [11] | [12] | [13] | [14] | [15] | [16] | [17]

CCCCOCCOC(C)=O
inactive: [1] | [2] | [3] | [4] | [5] | [6] | [7] | [8] | [9] | [19] | [10] | [20] | [11] | [12] | [13] | [14] | [15] | [16] | [17]
